High-throughput results deposited in PubChem BioAssay by National Center for Advancing Translational Sciences (NCATS).
Compounds with a hit are over-represented: about 7.3% of the library has one in this group of screens.
NPC1 promoter act – activators of NPC1 promoter; 320,000 tested, 2.4% active; Potency, µM (titrated, usually from 9.22 µM), without a hit: at the top dose activation, hits mostly activators; Huh7 NPC1 promoter luciferase reporter, 24 h; also: % of control where 0% means no effect; nearly all actives have a fitted effect of over 60% in size
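Readout is luciferase luminescence, reflecting NPC1 promoter activation in stably transfected Huh7 cells after 24 h compound exposure at 37 °C in reduced-serum medium with 10% FBS.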
KinaseGlo FLuc – blocks Kinase-Glo luciferase, a counter-screen artifact | Kinase-Glo luciferase, ATP luminescence, 8 min | Potency, µM (top dose mostly 38.3 µM), for the others: top-dose activity change, negative = inhibition, actives largely listed as inhibitors | Q27757 | 200,000 tested, 0.28% active; also: % is scaled to controls: 0 for no effect and ±100 for the full control effect; nearly all actives have a fitted effect of over 60% in size
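Substrate mix (final 50 mM imidazole pH 7.2, 50 mM KCl, 7 mM MgCl2, 10 uM ATP, 0.01% Tween 20, 0.05% BSA) plus pin-tool compound, then Kinase-Glo detection mix; 8 min ambient, luminescence read.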
SMN2 splice enh – increases expression of the SMN2 splice variant. HEK293 SMN2-luciferase splicing reporter, luminescence, 30-36 h. Potency, µM (doses to about 46.1 µM), for inactives: at the top dose activity change, positive = activation, actives largely listed as activators. 210,000 tested, 2.8% active; also: % of control where 0% means no effect; nearly all actives have a fitted effect of over 55% in size
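qHTS luciferase splicing reporter: luminescence rises when SMN2 exon 7 is included in transfected HEK293 cells. Compound exposure lasted 30-36 h at 37C, with 4.5 mM final sodium butyrate as control, followed by a ONE-Glo read.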
Rab9 promoter act – Rab9 promoter activation | 320,000 tested, 2.8% active | Huh7 Rab9 promoter-luciferase reporter, luminescence, 24 h | Potency, µM (doses to about 9.22 µM), without a hit: at the top dose activation, negative = inhibition, actives largely listed as activators; also: % of control where 0% means no effect; nearly all actives have a fitted effect of over 60% in size
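Cells were plated at 1500 per well in reduced-serum medium with 10% FBS and left 2 h. Compound in DMSO was then added for 24 h at 37 °C. Reporter signal was read by luminescence after 10 min with luciferase detection reagent.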
FLuc counter – counter-screen for miR-21 project: firefly luciferase inhibitors or activators | P08659 | purified FLuc, Km substrates, luminescence inhibition | Potency, µM (series often up to 57.5 µM), for the others: at the highest dose activity change, negative = inhibition, hits mostly inhibitors | 360,000 tested, 6.9% active;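 also: plate controls were vehicle for no effect and reference inhibitor for full effect; nearly all actives have a fitted effect of over 55% in size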
Target sequence (P08659 whole entry, looked up): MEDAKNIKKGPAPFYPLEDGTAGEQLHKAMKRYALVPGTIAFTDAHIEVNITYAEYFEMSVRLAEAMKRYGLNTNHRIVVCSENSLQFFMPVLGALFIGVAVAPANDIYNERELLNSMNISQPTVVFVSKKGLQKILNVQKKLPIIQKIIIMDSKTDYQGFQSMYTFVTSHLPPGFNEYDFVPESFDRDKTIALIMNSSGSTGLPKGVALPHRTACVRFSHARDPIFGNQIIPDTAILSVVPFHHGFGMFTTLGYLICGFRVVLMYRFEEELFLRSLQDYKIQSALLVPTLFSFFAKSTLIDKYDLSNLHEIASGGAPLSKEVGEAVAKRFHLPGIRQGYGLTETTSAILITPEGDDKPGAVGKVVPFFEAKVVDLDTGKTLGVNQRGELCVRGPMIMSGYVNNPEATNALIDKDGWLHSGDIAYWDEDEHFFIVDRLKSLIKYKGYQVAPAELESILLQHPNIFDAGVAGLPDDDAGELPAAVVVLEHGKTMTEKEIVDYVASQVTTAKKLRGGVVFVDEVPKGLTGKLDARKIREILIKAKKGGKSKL
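Purified P. pyralis luciferase, 10 nM final, with Km-level 10 uM D-luciferin and 10 uM ATP in 50 mM Tris acetate pH 7.5, 10 mM Mg acetate, 0.01% Tween-20, 0.05% BSA; 6-point qHTS titration about 60 µM downward; luminescence read.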
ELG1 genotox – inducers of genotoxicity in HEK293T ELG1-luciferase cells; HEK293T ELG1-luciferase reporter, luminescence, 16 h; Potency, µM (series often up to 46 µM), for inactives: at the top dose activity change, positive = activation, most hits filed as activators; 330,000 tested, 1.3% active; AID 504466; also: % of control where 0% means no effect; nearly all actives have a fitted effect of over 60% in size
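Screening used a luciferase reporter fused to human ELG1 in HEK293T cells. Luminescence was read on a CCD plate imager after 16 hr exposure and 30 min ONE-Glo incubation.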
* marks the source's active call; other numbers are inactive results; ? = inconclusive; / = no result given; [ ] = remark or other dose. Calls follow the shape of the dose curve; as a rule, active = well fitted curve in the direction sought with a large enough effect; inconclusive = small, poorly fitted or top-dose-only effect, or another doubt; inactive = no such curve, though single readings can be large; an effect the other way counts as inactive or inconclusive. Potency is read from the fitted curve at half-maximal effect.

SMILES	NPC1 promoter act	KinaseGlo FLuc	SMN2 splice enh	Rab9 promoter act	FLuc counter	ELG1 genotox
Cc1cccc(NC(=O)Nc2ccccn2)c1C	?	/	/	4µM*	9.5µM*	13%
Cc1cccc(C(=O)NC2=NCCS2)c1	1.3µM*	-20%	/	0.71µM*	8.5µM*	?
COc1ccc(-n2c(CC3C(=O)N(C)c4ccc(C)cc43)nc3ccccc3c2=O)cc1 (configuration not stated)	/	/	4%	/	-3%	/
O=C(COc1cccc2cccnc12)Nc1cccc(S(=O)(=O)N2CCCC2)c1	-1%	/	/	-7%	-14%	-2%
Cc1ccc(-c2cc(C(=O)NCc3ccccn3)c3ccccc3n2)cc1	1%	-5%	?	25%	4.3µM*	-2%
CCc1ccc(C2=NNC(=Nc3cccc(S(=O)(=O)N(C)C)c3)SC2)cc1	22%	-1%	-80%	10%	11µM*	4%
Cc1csc(-c2cccnc2)n1	-3%	1%	7%	3%	1%	1%
CC(=O)Oc1ccc2c(c1)C(=O)c1ccccc1CO2	1%	-4%	-32%	7%	4.8µM*	?
Cc1cc2oc(=O)c(CC(=O)NCCc3ccccc3F)c(C)c2c2occ(C(C)(C)C)c12	/	/	-2%	/	?	/
Cc1ccc(-c2nc3sc4c(c3c(=O)n2N)CCCC4)cc1	1.3µM*	-4%	11µM*	0.63µM*	2.1µM*	?
CCN(CC)c1nc(-c2ccc(C(C)(C)C)cc2)nc2ccccc12	/	/	?	/	5.4µM*	/
CCN(C(=O)c1ccco1)c1nc(-c2ccc(OC)cc2)cs1	3.2µM*	/	/	4µM*	12µM*	?
COc1cccc(C(=O)Nc2nnc(Cc3ccc(OC)c(OC)c3)s2)c1	-2%	/	/	-2%	0%	-4%
Oc1c(C=Nc2cccnc2)sc2ccccc12	5%	?	24%	5%	1.9µM*	?
CC(=O)Nc1ccc(-c2csc(NCc3ccco3)n2)cc1	2.5µM*	2%	13µM*	2µM*	7.6µM*	?
CCOc1cc(/C=N/Nc2cccc(C(=O)O)c2)ccc1OCC(=O)N1CCCCC1	4µM*	7%	11µM*	4.5µM*	21µM*	?
C/C=C(\C)C(=O)N1CC2(CC(c3cccc(NC(=O)COc4ccc(Cl)cc4)c3)=NO2)C[C@@H]1C(N)=O (some centres not stated)	-7%	/	/	-7%	15µM*	0%
CCCOc1cccc(C2c3c(oc4ccc(F)cc4c3=O)C(=O)N2c2nc(C)c(C(C)=O)s2)c1 (configuration not stated)	/	/	-4%	/	0%	/
Cc1ccc(CNC(=O)C2CCCN(S(=O)(=O)c3cccc4nsnc34)C2)cc1 (configuration not stated)	/	/	9%	/	0%	/
COCCn1c(=O)[nH]c2cc(C(=O)Nc3nnc(C)s3)ccc21	27%	/	/	?	13µM*	?
Cc1ccc(-n2c3nc(=O)n(C)c(=O)c-3cc3c(Cl)cccc32)c(C)c1	/	/	-5%	/	0%	/
CC(C)c1ccc2c(c1)C1Cc3ccccc3C1N2 (configuration not stated)	16%	-1%	21%	8%	15µM*	?
CC(N)=NCCCC(N)C(=O)O (configuration not stated)	/	0%	19%	/	/	/
CCOC(=O)c1cc(-c2ccc(N)cc2)sc1N	2.8µM*	-2%	11µM*	2.2µM*	15µM*	7.3µM*
COc1cc(NC(=O)c2csc(N)n2)cc(C(=O)Nc2cccc(C(F)(F)F)c2)c1	21%	/	/	-21%	?	-14%
SMILES	NPC1 promoter act	KinaseGlo FLuc	SMN2 splice enh	Rab9 promoter act	FLuc counter	ELG1 genotox
CC(C)(C)c1ccc(OCc2cnc(Cl)s2)cc1	17%	-7%	3%	?	13µM*	?
O=[N+]([O-])c1cccc(/C=N\Nc2ccc3ccccc3n2)c1O	/	-23%[7.66 µM]	-11%[9.22 µM]	/	/	/
CCc1cccc(-n2c(C)nc3c(cnn3-c3ccc(C)c(C)c3)c2=O)c1	/	/	-22%	/	-19%	/
Oc1c(Br)cc(Br)cc1/C=N/NC(=S)N[C@H]1CC2C=CC1C2 (some centres not stated)	1%	/	/	-4%	-18%	-5%
Nc1cc(=O)[nH]c(SCC(=O)Nc2cc(S(=O)(=O)N3CCCCCC3)ccc2Cl)n1	/	/	/	/	/	-4%
COc1ccc(Br)cc1CNC(=O)C(C)n1nc(C)n2c(cc3occc32)c1=O (configuration not stated)	/	/	10%	/	-13%	/
O=S(=O)(NCC(c1ccco1)N1CCN(c2ccc(F)cc2)CC1)c1cc(F)ccc1F (configuration not stated)	/	/	/	/	-7%	/
C/C(=N\Nc1nnc2c3ccccc3n(C)c2n1)c1ccc(C)o1	3%	-1%	-24%	9%	17µM*	-7%
O=C(/C=C1\NCC2c3ccccc3CCN2C1=O)c1ccccc1 (configuration not stated)	4µM*	-10%	2.8µM*	3.5µM*	1.2µM*	-2%
Cc1ccc(OCC(=O)c2ccc3c(c2)CCCC3)cc1C	0.56µM*	0%	22%	1.1µM*	9.5µM*	?
Cn1nc(-c2ccccc2)nc1-c1ccccc1	?	/	/	?	21µM*	12%
Cc1cccc(-c2nc3scc(CCNS(=O)(=O)c4ccc5c(c4)OCCO5)n3n2)c1	/	/	/	/	6%	/
CCOc1ccc(NS(=O)(=O)c2ccc(C)c(C(=O)O)c2)cc1	/	0%	/	/	/	/
Oc1ccc(-c2csc(-c3cccnc3)n2)cc1O	21%	/	/	-15%	17µM*	?
Oc1ccc(N=Nc2n[nH]c(-c3ccccc3)n2)cc1	1.6µM*	-16%	?	1µM*	3.8µM*	8.2µM*
Cc1ccc(NC(=O)C2CCN(C(=O)c3cnn(-c4ccccc4)c3-n3cccc3)CC2)cc1C	/	/	-46%	/	?	/
Cn1c(=O)c2c(-c3ccccc3)n3c(c2n(C)c1=O)C(c1ccc([N+](=O)[O-])cc1)Nc1ccccc1-3 (configuration not stated)	/	/	/	/	-4%	/
CCOC(=O)c1ccccc1NC(=O)C1CCCO1 (configuration not stated)	0%	/	/	1%	3%	-1%
CCOC(=O)c1sc(=N)n(-c2ccc(OC)cc2)c1C	30%	-2%	14%	26%	19µM*	?
CCn1ccc2cc(S(=O)(=O)N3CCCN(C(=O)NCCOC)CC3)ccc21	/	/	/	/	-2%	/
